The results in this text go back to PubChem BioAssay AID1851 (National Center for Advancing Translational Sciences (NCATS), 2009).

For orientation: AC50 means the concentration giving half of the maximal activity seen.

SMILES strings stand for the structures. Among all 16,000 compounds or so, about 2,600 (16%) were called active. Inconclusive results (about 20%) are left out. Only a sample is shown. A number with no mark means an inactive call. The call rests on the fitted dose curve; in most records, active means well fitted curve in the direction sought with a large enough effect; inconclusive means small, poorly fitted or top-dose-only effect, or effect the other way; inactive means no such curve, though single readings can be large or run the other way.
On the % scale 0 is the no-effect control and ±100 the full control effect.

Sequence of Cytochrome P450 2D6 (Homo sapiens) (P10635 whole entry, looked up): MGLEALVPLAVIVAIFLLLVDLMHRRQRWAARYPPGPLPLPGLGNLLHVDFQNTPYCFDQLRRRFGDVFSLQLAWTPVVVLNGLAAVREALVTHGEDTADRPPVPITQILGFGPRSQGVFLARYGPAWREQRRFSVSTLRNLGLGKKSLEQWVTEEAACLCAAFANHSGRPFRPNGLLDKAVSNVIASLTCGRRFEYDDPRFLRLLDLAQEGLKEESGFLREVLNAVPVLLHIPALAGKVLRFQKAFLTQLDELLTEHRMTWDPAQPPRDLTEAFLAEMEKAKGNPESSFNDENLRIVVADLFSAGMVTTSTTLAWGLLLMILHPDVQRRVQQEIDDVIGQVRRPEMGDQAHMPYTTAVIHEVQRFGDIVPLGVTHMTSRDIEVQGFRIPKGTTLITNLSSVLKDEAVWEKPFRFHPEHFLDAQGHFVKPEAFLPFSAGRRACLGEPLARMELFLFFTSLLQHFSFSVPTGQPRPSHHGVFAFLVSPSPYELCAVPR

The experiment has as its target Cytochrome P450 2D6 (Homo sapiens) (UniProt P10635). The experiment in a line: Cytochrome panel assay with activity outcomes. The settings on record: recombinant CYP, pro-luciferin dealkylation, luminescence, p450-cyp2d6; series mostly up to 57.1 µM.
Regarding `NS(=O)(=O)c1ccc(N=C2C(=O)Nc3ccccc32)cc1`, the activity, negative = inhibition was 2.35% [at 11.4 µM].
Regarding `Cc1ccc(-n2nnnc2-c2cnc3ccc(Cl)cc3c2-c2ccccc2)cc1`, the AC50 result was “inactive”.
The same measure, in the same setting: the same measure for `COc1cc(OC)c(C2C(C(=O)Nc3ccc(C)cc3C)=C(C)Nc3ncnn32)cc1OC` (stereo not drawn): “inactive”; for `Cc1ccc2c(c1)N(CC(=O)NCc1cccs1)C(=O)C(C)O2` (stereo not drawn): 12.6 µM (active).
The same measure, in the same setting: the same measure for `O=C(O)c1cc2cc(OCc3ccccc3)ccc2[nH]1`: “inactive”; for `O=C(c1ccc(Br)cc1)c1cc([N+](=O)[O-])ccc1N1CCCCC1`: “inactive”.
On the same count and under the same terms, the same measure for `CCCCN(C)S(=O)(=O)c1ccc(C(=O)Nc2nnc(CSC)o2)cc1`: “inactive”; for `Cc1ccc(C(=O)CN(C(=O)c2ccc(Cl)cc2)N2C(=O)c3ccccc3C2=O)cc1`: “inactive”.
Consider `CSc1ncnc2c1ncn2[C@@H]1O[C@@H](CO)[C@H](O)O[C@@H]1O`, for which the activity, negative = inhibition was 14.1% [at 11.4 µM].
Regarding `Cc1cc(C)c2nc3c(c([C@H](O)[C@@H]4CCCCN4)c2c1)CC/C3=C/c1ccc(Cl)cc1`, the activity, negative = inhibition was 0.19% [at 11.4 µM].
In the case of `CN(C)CC[C@@H](c1ccccc1)c1ccccn1`, the AC50 entry was “inactive”.
The same measure, in the same setting: the same measure for `Cc1noc(C)c1-c1ccc2ncnc(N3CCN(C)CC3)c2c1`: “inactive”; for `Nc1c(-c2cccs2)cnn1-c1nc(-c2ccc(Cl)cc2Cl)cs1`: “inactive”; for `Cc1ccccc1-c1nc(N(C)C)c2ccccc2n1`: 12.6 µM (active).
On the same count and under the same terms, the same measure for `Cc1oc2c(C)c(O)ccc2c(=O)c1-c1ccc2ccccc2n1`: “inactive”; for `FC(F)(F)c1ccccc1-c1nccc(N2CCNCC2)n1`: “inactive”.
`NC(=S)c1ccc[n+]([C@@H]2O[C@@H](COP(=O)([O-])OP(=O)(O)OC[C@@H]3O[C@@H](n4cnc5c(N)ncnc54)[C@@H](OP(=O)(O)O)[C@H]3O)[C@@H](O)[C@H]2O)c1`: the AC50 result is “inactive”.
The same measure, in the same setting: the same measure for `Cn1c(=O)n(C)c2cc(/C=N/n3cnnc3)ccc21`: “inactive”.
For `Cc1cccc(CS(=O)(=O)Cc2ccc(C(=O)NCc3ccco3)o2)c1`, the AC50 entry is “inactive”.
Regarding `CC(=O)OC[C@@H]1O[C@H](C/C=N\O[C@@H](C)CN2CCCc3nc(C)c(C)cc32)C=C[C@@H]1OC(C)=O`, the AC50 was 3.16 µM (active).
The same measure, in the same setting: the same measure for `CN(C)CC[C@H](c1ccc(Cl)cc1)c1ccccn1`: 31.6 µM (active); for `Cc1nc(Sc2ccccc2)c(C#N)cc1-c1ccccc1`: “inactive”.
On the same count and under the same terms, the same measure for `Cc1noc(C)c1-c1nccc(Nc2ccc(F)cc2)n1`: “inactive”.
With `Cc1cc(NS(=O)(=O)c2ccc(NC(=O)CN3C(=O)c4ccccc4C3=O)cc2)nc(C)n1`, the AC50 result was “inactive”.
On the same count and under the same terms, the same measure for `c1cncc(-c2cncnc2NC2CCNCC2)c1`: “inactive”.
The same measure, in the same setting: the same measure for `O=C(Nc1cccc(F)c1)N1CCCC2(CCN(S(=O)(=O)c3ccccc3)CC2)C1`: 12.6 µM (active); for `O=C(c1ccncc1)N1CCC[C@@]2(CCN(c3ncccn3)C2)C1`: “inactive”; for `O=c1c(-c2cccc(F)c2)nc2cncnc2n1C1CC1`: “inactive”.
